Results from PubChem BioAssay (Tox21).
Inconclusive results are not listed. Active and inactive are the calls of the source. Unless noted, calls come from the whole dose curve.

Legend:
[1] = biological target: Gonadotropin-releasing hormone receptor (Homo sapiens) (UniProt P30968); experiment: Human gonadotropin-releasing hormone receptor (GnRHR) small molecule agonists, calcium flux assay in GnRHR-HEK293 cells (AID 1920063); note: nearly all actives have a fitted effect of over 35% in size
Outline: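 GnRHR-HEK293, 1500 cells/well, 18 h 37 C/5% CO2; Ca dye 1 h 37 C; cpd pinned (DMSO), agonist mode; kinetic FL 480/540, 3 min, 1 s reads; 15 conc, n=3.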

[2] = G protein-coupled receptor (GPCR) small molecule agonists, calcium flux assay: HEK293 wild type cell line counter screen (AID 1920065)
Outline: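 Kinetic fluorescence at Ex/Em 480/540, recorded every second over 3 min, served as the read-out after compound addition. Each compound was tested at 15 concentrations in triplicate on cells pre-loaded with calcium dye for 1 h.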

[3] = p53 small molecule agonists, cell-based qHTS assay with human liver microsomes (AID 1963577);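 note: p53 response element beta-lactamase reporter cells with liver microsomes plus NADPH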
Outline: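 16 h, 37 C exposure of p53RE-bla cells to compounds with human liver microsomes and NADPH (0.5 mg/mL final each); detection via LiveBLAzer mixture, 2 h dark at room temperature.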

[4] = p53 small molecule agonists, cell-based qHTS assay with rat liver microsomes (AID 1963578)
Outline: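 With rat liver microsomes and NADPH present (0.5 mg/mL final each), p53RE-bla cells are treated with compound for 16 h at 37 C. LiveBLAzer detection mixture is then applied for 2 h at room temperature in the dark.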

[5] = p53 small molecule agonists, cell-based qHTS assay with human liver microsomes: qHTS cell viability counter screen (AID 1963579); note: nearly all actives have a fitted effect of over 45% in size
Outline: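 In this multiplexed counter screen, the reporter plates were subsequently treated with CellTiter-Glo so that cell viability, reflected by luminescence, could be recorded for p53RE-bla cells dosed 16 h with compounds under microsomal activation (HLM and NADPH).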

[6] = p53 small molecule agonists, cell-based qHTS assay with rat liver microsomes: qHTS cell viability counter screen (AID 1963580); note: nearly all actives have a fitted effect of over 45% in size
Outline: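 Viability is assessed in parallel with the p53 reporter read: HCT-116 p53RE-bla cells receive compounds plus rat microsomes and NADPH (0.5 mg/mL final apiece), incubate 16 h at 37 C, and then CellTiter-Glo luminescence is recorded.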

[7] = p53 small molecule agonists, cell-based qHTS assay: qHTS cell viability counter screen (AID 1963581); note: nearly all actives have a fitted effect of over 45% in size
Outline: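 HCT-116 p53RE-bla cells, 4,000/well, plated 5 h before compound pin transfer; 16 h at 37 C; bla substrate 2 h RT; then CellTiter-Glo, 30 min RT, luminescence.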

[8] = p53 small molecule agonists, cell-based qHTS assay (AID 1963582; active = well fitted activation curve with a large enough effect in the signal ratio in the repeat runs, not every such curve was filed as active; the % refers to the signal ratio)
Outline: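 Reporter line: p53RE-bla. Pre-incubation 5 h, 37 C, 5% CO2; compound (DMSO, pin tool) 16 h, 37 C; B/G FRET substrate 2 h RT; fluorescence intensity read.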

[9] = biological target: 5-hydroxytryptamine receptor 2A (Homo sapiens) (UniProt P28223); experiment: 5-hydroxytryptamine receptor 2A (HTR2A) small molecule agonists, cell-based qHTS assay (AID 1963587); note: nearly all actives have a fitted effect of over 30% in size
Chain of 5-hydroxytryptamine receptor 2A (Homo sapiens) (P28223 whole entry, looked up): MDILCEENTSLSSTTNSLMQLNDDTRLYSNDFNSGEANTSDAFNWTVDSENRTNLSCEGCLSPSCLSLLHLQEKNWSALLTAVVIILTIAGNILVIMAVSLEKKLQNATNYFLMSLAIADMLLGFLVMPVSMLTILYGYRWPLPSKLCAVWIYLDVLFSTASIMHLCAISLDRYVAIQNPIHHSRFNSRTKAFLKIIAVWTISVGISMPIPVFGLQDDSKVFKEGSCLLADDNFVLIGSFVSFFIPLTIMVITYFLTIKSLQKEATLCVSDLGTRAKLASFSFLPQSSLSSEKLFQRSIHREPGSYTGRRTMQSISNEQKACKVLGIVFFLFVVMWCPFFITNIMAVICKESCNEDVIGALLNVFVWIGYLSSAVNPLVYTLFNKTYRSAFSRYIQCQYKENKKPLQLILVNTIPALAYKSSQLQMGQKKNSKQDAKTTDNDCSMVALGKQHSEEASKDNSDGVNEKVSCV
Outline: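 CHO cells stably expressing human HTR2A, plated 18 h, loaded with calcium dye 1 h at 37 C. Agonist mode: compounds added and intracellular calcium fluorescence recorded kinetically for 2 min at 1 sec intervals.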

[10] = biological target: Muscarinic acetylcholine receptor M1 (Homo sapiens) (UniProt P11229); experiment: Cholinergic receptor muscarinic 1 (CHRM1) small molecule antagonists, cell-based qHTS assay (AID 1963588); note: nearly all actives have a fitted effect of over 40% in size
Chain of Muscarinic acetylcholine receptor M1 (Homo sapiens) (P11229 whole entry, looked up): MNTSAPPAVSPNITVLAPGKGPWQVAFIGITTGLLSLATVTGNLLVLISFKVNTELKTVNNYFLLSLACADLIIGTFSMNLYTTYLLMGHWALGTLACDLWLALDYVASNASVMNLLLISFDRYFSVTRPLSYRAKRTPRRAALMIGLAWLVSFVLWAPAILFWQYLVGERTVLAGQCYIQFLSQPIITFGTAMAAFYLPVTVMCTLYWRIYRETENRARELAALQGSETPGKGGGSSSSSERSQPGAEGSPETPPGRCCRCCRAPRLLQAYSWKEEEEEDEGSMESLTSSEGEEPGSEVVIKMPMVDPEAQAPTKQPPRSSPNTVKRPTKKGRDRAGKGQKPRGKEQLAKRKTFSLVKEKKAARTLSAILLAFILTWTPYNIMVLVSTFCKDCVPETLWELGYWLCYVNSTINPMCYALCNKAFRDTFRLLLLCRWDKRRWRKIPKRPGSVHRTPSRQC
Outline: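 CHRM1-CHO calcium-flux assay, antagonist mode. Cells were seeded 18 h, dye-loaded 1 h at 37 C and given compound for 5 min at RT, then acetylcholine was added at 50nM. FDSS fluorescence was read 3 min; 15 concentrations, three runs.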

[11] = biological target: Muscarinic acetylcholine receptor M1 (Homo sapiens) (UniProt P11229); experiment: Cholinergic receptor muscarinic 1 (CHRM1) small molecule agonists, cell-based qHTS assay (AID 1963589); note: nearly all actives have a fitted effect of over 35% in size
Outline: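 Human M1 in stable CHO line; 18 h plating, 1 h dye load 37 C; cpd added (agonist mode); Ca2+ fluorescence kinetic read, 1 s intervals; 15 conc, 3 runs.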

[12] = cAMP Responsive Elements (CRE) small molecule agonists, cell-based qHTS assay (AID 1963590)
Outline: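 HEK 293T CRE-bla, 2,000 cells/well, 18 h preincubation 37 C/5% CO2; cpds (DMSO) pinned, 3 h; LiveBLAzer B/G FRET substrate, 2 h RT.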

[13] = cAMP Responsive Elements (CRE) small molecule antagonists, cell-based qHTS assay (AID 1963591; active = well fitted inhibition curve with a large enough effect in the signal ratio in the repeat runs, not every such curve was filed as active; the % refers to the signal ratio)
Outline: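 Beta-lactamase reporter read by FRET substrate (LiveBLAzer B/G) after 2 h at room temperature. CRE-bla HEK293T cells had received compound plus 0.25 uM (final) NKH477 for 3 h at 37 °C.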

[14] = biological target: Beta-2 adrenergic receptor (Homo sapiens) (UniProt P07550); experiment: Adrenergic beta2 receptor (ADRB2) small molecule antagonists, cell-based qHTS assay (AID 1963592); note: series mostly up to about 92 µM; nearly all actives have a fitted effect of over 50% in size
Chain of Beta-2 adrenergic receptor (Homo sapiens) (P07550 whole entry, looked up): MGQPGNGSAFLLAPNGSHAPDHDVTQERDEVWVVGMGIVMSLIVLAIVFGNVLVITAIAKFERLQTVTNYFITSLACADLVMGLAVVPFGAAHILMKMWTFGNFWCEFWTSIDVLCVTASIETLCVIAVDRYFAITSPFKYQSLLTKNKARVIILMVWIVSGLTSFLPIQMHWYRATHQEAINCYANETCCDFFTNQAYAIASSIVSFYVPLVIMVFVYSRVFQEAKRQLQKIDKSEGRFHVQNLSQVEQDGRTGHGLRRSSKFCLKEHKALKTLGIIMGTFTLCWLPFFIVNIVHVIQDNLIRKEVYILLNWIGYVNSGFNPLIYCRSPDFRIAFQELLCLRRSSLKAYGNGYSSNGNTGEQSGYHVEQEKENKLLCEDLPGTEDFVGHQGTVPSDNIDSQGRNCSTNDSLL
Outline: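 Cells (CHO, stable ADRB2 overexpression) incubated 18-20hr at 37C; compounds added from DMSO; agonist mix (1nM isoproterenol, 100uM IBMX, 25uM Ro-20-1724) added; 0.5hr RT; d2-cAMP and anti-cAMP-cryptate added; 1hr RT; 665/615 nm read.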

[15] = biological target: Beta-2 adrenergic receptor (Homo sapiens) (UniProt P07550); experiment: Adrenergic beta2 receptor (ADRB2) small molecule agonists, cell-based qHTS assay (AID 1963593);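 note: CHO cells stably overexpressing human ADRB2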
Outline: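 CHO cells stably over-expressing ADRB2 were plated overnight at 37C, then dosed with compounds plus a stimulation mix containing 100uM IBMX and 25uM Ro-20-1724 for 0.5hr at room temperature. cAMP was measured by HTRF competition, 1hr.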

[16] = biological target: KiSS-1 receptor (Homo sapiens) (UniProt Q969F8); experiment: Human kisspeptin (KISS1R) small molecule agonists, calcium flux assay in KISS1R-HEK293 cells (AID 1920064; active = well fitted activation curve with a large enough effect in the repeat runs)
Chain of KiSS-1 receptor (Homo sapiens) (Q969F8 whole entry, looked up): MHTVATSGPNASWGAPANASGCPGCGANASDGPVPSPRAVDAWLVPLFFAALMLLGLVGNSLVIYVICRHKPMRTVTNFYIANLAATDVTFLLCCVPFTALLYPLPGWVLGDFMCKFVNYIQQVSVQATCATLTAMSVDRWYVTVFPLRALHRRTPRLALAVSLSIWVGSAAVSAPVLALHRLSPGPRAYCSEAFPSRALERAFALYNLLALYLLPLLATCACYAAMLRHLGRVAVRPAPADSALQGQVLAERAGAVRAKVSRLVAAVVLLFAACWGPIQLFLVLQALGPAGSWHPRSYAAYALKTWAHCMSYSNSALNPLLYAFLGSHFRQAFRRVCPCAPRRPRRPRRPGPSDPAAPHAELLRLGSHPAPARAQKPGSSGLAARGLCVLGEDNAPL
Outline: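 Stable human KISS1R HEK293 line; 18 h plating, 37 C/5% CO2; calcium dye 1 h 37 C; compound pin transfer; kinetic fluorescence Ex/Em 480/540, 3 min.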

[17] = biological target: 5-hydroxytryptamine receptor 2A (Homo sapiens) (UniProt P28223); experiment: 5-hydroxytryptamine receptor 2A (HTR2A) small molecule antagonists, cell-based qHTS assay (AID 1963586); note: nearly all actives have a fitted effect of over 45% in size
Outline: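 Antagonist-mode intracellular calcium assay: DOI (4 nM) added after 5 min compound pre-incubation at room temperature to dye-loaded HTR2A-CHO cells. Fluorescence followed for 3 min, sampled every second.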

[18] = biological target: D(2) dopamine receptor (Homo sapiens) (UniProt P14416); experiment: Dopamine D2 receptor (DRD2) small molecule agonists, cell-based qHTS assay (AID 1963594); note: nearly all actives have a fitted effect of over 35% in size
Chain of D(2) dopamine receptor (Homo sapiens) (P14416 whole entry, looked up): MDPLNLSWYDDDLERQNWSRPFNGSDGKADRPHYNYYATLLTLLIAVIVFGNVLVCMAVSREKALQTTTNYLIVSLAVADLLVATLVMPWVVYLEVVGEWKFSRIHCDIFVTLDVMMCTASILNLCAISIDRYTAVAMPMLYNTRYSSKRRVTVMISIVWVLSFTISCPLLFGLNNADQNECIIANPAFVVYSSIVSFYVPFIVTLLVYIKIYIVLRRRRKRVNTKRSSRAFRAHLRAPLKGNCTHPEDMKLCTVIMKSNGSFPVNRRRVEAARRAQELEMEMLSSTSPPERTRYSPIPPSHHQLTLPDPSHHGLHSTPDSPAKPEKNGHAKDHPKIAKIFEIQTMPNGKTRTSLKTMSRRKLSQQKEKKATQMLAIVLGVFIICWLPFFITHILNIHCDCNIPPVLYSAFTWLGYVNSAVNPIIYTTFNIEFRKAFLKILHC
Outline: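 HEK293 cells stably expressing human DRD2, pre-treated with PDE inhibitor Ro20-1724 (0.1 mM final) and compound 10 min at room temperature, then stimulated with NKH477 (200nM […]) for 30 min. cAMP read by HTRF (665/620 nm).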

[19] = biological target: D(2) dopamine receptor (Homo sapiens) (UniProt P14416); experiment: Dopamine D2 receptor (DRD2) small molecule antagonists, cell-based qHTS assay (AID 1963595; active = well fitted inhibition curve with a large enough effect in the signal ratio in the repeat runs, with a control signal flat; the % refers to the signal ratio)
Outline: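 Stable D2 receptor HEK293 line, 24 h after seeding. Compound preincubated 10 min, then quinpirole (12 nM) with forskolin analogue NKH477 (200 nM), 30 min, room temperature. Detection by time-resolved FRET of cAMP.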
% is set by controls: 0 for no effect and ±100 for the full control effect.

Chain of Gonadotropin-releasing hormone receptor (Homo sapiens) (P30968 whole entry, looked up): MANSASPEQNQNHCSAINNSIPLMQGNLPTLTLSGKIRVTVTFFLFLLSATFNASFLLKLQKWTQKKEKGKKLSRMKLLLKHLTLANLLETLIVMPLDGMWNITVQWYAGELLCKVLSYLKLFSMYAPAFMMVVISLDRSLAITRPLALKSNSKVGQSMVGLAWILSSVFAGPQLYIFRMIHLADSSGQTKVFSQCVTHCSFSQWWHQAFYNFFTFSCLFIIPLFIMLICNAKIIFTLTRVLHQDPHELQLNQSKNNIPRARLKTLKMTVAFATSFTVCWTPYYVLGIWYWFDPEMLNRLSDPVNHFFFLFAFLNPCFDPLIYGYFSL

CC(C)CCCCCCOC(=O)CCCCC(=O)OCCCCCCC(C)C
inactive: Potency [1] | outcome [2] | Potency [3] | Potency [4] | Potency [5] | Potency [6] | Potency [7] | Potency [8] | Potency [9] | Potency [10] | Potency [11] | Potency [12] | Potency [13] | Potency [14] | Potency [15]

c1ccc(COCc2ccccc2)cc1
inactive: Potency [1] | outcome [16] | Potency [3] | Potency [4] | Potency [5] | Potency [7] | Potency [8] | Potency [17] | Potency [9] | Potency [10] | Potency [11] | Potency [12] | Potency [13] | Potency [18] | Potency [19]

CO[Si](OC)(OC)OC
inactive: Potency [1] | outcome [2] | Potency [3] | Potency [4] | Potency [5] | Potency [6] | Potency [7] | Potency [8] | Potency [17] | Potency [9] | Potency [11] | Potency [12] | Potency [13] | Potency [14] | Potency [15]

Cn1c(N)c(N=O)c(=O)n(C)c1=O
inactive: Potency [1] | outcome [16] | outcome [2] | Potency [3] | Potency [5] | Potency [6] | Potency [7] | Potency [8] | Potency [17] | Potency [9] | Potency [10] | Potency [11] | Potency [13] | Potency [14] | Potency [18] | Potency [19]

CC(N)C(=O)OC(C)(C)Cc1ccc(Cl)cc1 (stereo unspecified)
inactive: Potency [1] | outcome [16] | outcome [2] | Potency [4] | Potency [5] | Potency [7] | Potency [8] | Potency [17] | Potency [10] | Potency [11] | Potency [12] | Potency [13] | Potency [14] | Potency [19]

CCCCCCCCCCCCCCBr
inactive: Potency [1] | outcome [2] | Potency [3] | Potency [5] | Potency [6] | Potency [8] | Potency [17] | Potency [9] | Potency [10] | Potency [11] | Potency [12] | Potency [13] | Potency [14] | Potency [15] | Potency [18] | Potency [19]

CC(NN)c1ccccc1 (stereo unspecified)
inactive: activity change [1] -0.677% [at 11.8 µM, hits give high values] | activation [2] -1.16% [at 11.8 µM] | activation [3] -2.41% [at 13.5 µM] | activation [4] -0.8% [at 13.6 µM] | activity change, negative = cytotoxicity [5] -4.08% [at 13.5 µM] | activity change, negative = cytotoxicity [6] 2.75% [at 13.5 µM] | activity change, negative = cytotoxicity [7] 23.1% [at 13.5 µM] | activation [8] -1.5% [at 13.5 µM] | activity, negative = inhibition [17] 14.8% [at 12.7 µM] | activation [9] 1.19% [at 15.9 µM] | activity, negative = inhibition [10] 10.3% [at 12.6 µM] | activation [12] -0.272% [at 19 µM] | activity change, negative = inhibition [13] -6.39% [at 18.9 µM] | Potency [15] | activation [18] 12.1% [at 19 µM] | activity change, negative = inhibition [19] 4.23% [at 18.9 µM]

FC(F)(F)C(F)(F)C(F)(F)C(F)(F)C(F)(F)C(F)(F)C(F)(F)C(F)(F)C(F)(F)C(F)(F)F
inactive: activity change [1] 0.129% [at 5.22 µM, hits give high values] | activation [2] -1.63% [at 5.23 µM] | activation [3] 0.0412% [at 5.99 µM] | activation [4] -3.19% [at 5.99 µM] | activity change, negative = cytotoxicity [5] 2.89% [at 5.99 µM] | activity change, negative = cytotoxicity [6] -0.558% [at 5.99 µM] | activation [8] -0.0202% [at 5.99 µM] | activation [9] 9.84% [at 7.02 µM] | activity, negative = inhibition [10] 8.35% [at 5.58 µM] | activation [11] -0.0294% [at 6.97 µM] | activation [12] -1.41% [at 8.39 µM] | activity change, negative = inhibition [14] 4.67% [at 8.39 µM] | activation [18] -0.702% [at 8.39 µM] | activity change, negative = inhibition [19] 10.1% [at 8.38 µM]
